# Compound activity (PubChem BioAssay)
# IL1B secr inh – inflammasome signaling inhibition, IL-1 beta readout; THP-1 LPS/ATP IL-1B secretion, AlphaLISA, 16 h; active compounds read low; activity change, % at 57.5 µM; 4.7% of 360,000 active; in the data active = activity change below about -50%; inconclusive = mostly about -30% to -49%
#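 Secreted IL-1B measured by AlphaLISA bead assay after 16 h compound exposure of THP-1 cells; compounds (final up to 57.5 uM) added 1 h before LPS (250 ng/mL) and ATP (1.25 mM) stimulation; lower signal means less secretion.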
# HT1080NT lethal – kills 2HG-producing HT-1080-NT fibrosarcoma cells; HT-1080-NT fibrosarcoma viability, CellTiter-Glo ATP luminescence, 48 h; Potency, µM (series often up to 46.1 µM), for inactives: top-dose activity, negative = less viability, actives largely listed as cytotoxic; 1.6% of 360,000 active; AID 686970;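 also: NT is the 2HG producing partner of a matched IDH1 knockdown line; potency is read from the fitted curve at half-maximal effect; 0% = DMSO-treated cells and -100% = media-only wells without cells; nearly all actives have a fitted effect of over 55% in size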
#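 HT-1080-NT fibrosarcoma cells (2HG-overproducing), 750 cells/well in RPMI with 5% FBS, dosed after 2 h and incubated 48 h at 37C. CellTiter-Glo luminescence normalized to DMSO and no-cell wells; concentration-response curves fitted and classed.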
# DT40 TDP1 CPT – growth inhibition of DT40 Tdp1-/-;hTDP1 cells with camptothecin (screen for TDP1 inhibitors) | 12% of 420,000 active | Potency, µM (doses to about 46.2 µM), for inactives: at the top dose activity change, negative = growth inhibition, most hits filed as inhibitors | chicken DT40 Tdp1-/-;hTDP1 cells + 20 nM CPT, ATP luminescence, 48 h | AID 686979; also: potency is read from the fitted curve at half-maximal effect; nearly all actives have a fitted effect of over 55% in size
#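 Cell growth measured by CellTiter-Glo luminescence after a minimum 48 h, 37 C compound exposure with 20 nM CPT in Tdp1-knockout DT40 cells stably expressing hTDP1, seeded 400/well; qHTS titration format.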
# TDP1 cell noCPT – qHTS for Inhibitors of human tyrosyl-DNA phosphodiesterase 1 (TDP1): qHTS in cells in absence of CPT | DT40 Tdp1-/- hTDP1 cells, no CPT, ATP luminescence, 48 h | Potency, µM (doses to about 46.2 µM), for the others: top-dose activity change, negative = growth inhibition, hits mostly inhibitors | 15% of 420,000 active | AID 686978, 2013; also: potency is read from the fitted curve at half-maximal effect; nearly all actives have a fitted effect of over 55% in size
#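 Compound effects on proliferation are scored in DT40 Tdp1-/-;hTDP1 cells in the absence of CPT. ATP levels (CellTiter-Glo luminescence) are recorded after a ≥48 hr, 37 °C incubation.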
# HT1080 IDH1KD tx – toxicity to HT-1080 IDH1 knockdown cells (counter line) | HT-1080 IDH1 knockdown viability, ATP luminescence, 48 h | Potency, µM (top dose mostly 46.1 µM), for inactives: at the top dose activity, negative = toxicity, hits mostly cytotoxic | 2% of 360,000 active | AID 686971;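 also: potency is read from the fitted curve at half-maximal effect; 0% = DMSO wells and -100% = cell-free medium wells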
#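 Viability of IDH1-knockdown HT-1080 fibrosarcoma cells was assessed by CellTiter-Glo after 48 h at 37 °C with titrated compound; concentration-effect curves were classified by fit quality and response size.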
# The depositor's hits bear a star; ? = inconclusive; / = not tested or not shown; [ ] = dose if it differs, or a comment. Sampled rows, rich in hits. Any-hit rate of the full collection: about 19%. Unless noted, calls follow the shape of the dose curve; as a rule, active = well fitted curve in the direction sought with a large enough effect; inconclusive = small, poorly fitted or top-dose-only effect, or another doubt; inactive = no such curve, though single readings can be large; an effect the other way counts as inactive or inconclusive. Unless noted, % is scaled to controls: 0 for no effect and ±100 for the full control effect.
SMILES,IL1B secr inh,HT1080NT lethal,DT40 TDP1 CPT,TDP1 cell noCPT,HT1080 IDH1KD tx
CC(=O)N(Cc1cccs1)Cc1cc2ccc(C)c(C)c2nc1Cl,-7.8,-13.6%,18.4µM*,20.6µM*,-12.2%
CCc1cc(Cn2nc(-c3ccccc3)cc2C(=O)NCc2ccccc2OC)on1,?,3.6%,?,20.6µM*,-3.8%
COc1ccc(C(C(=O)NC2CCCCC2)N(C(=O)c2ccco2)c2ccccc2OC)cc1 (centres undefined),-20.0,-26.9%,?,16.4µM*,?
CCCCN(C(=O)c1cc(-c2ccncc2)nc2ccccc12)c1c(N)n(CC(C)C)c(=O)[nH]c1=O,15.4,-0.4%,-0.3%,-20.8%,0.2%
O=C(/C=C/c1ccco1)N1CCc2ccccc21,-26.6,?,?,?,?
CC1CCN(C(=O)Cn2cc3c(n2)CCCC3)CC1,-3.2,6.0%,-0.9%,-5.4%,0.3%
N/C(Cc1ccc([N+](=O)[O-])cc1)=N\OC(=O)c1cccc(Br)c1,-5.4,0.5%,14.6µM*,?,7.0%
COC(=O)c1ccc(C(=O)OC)c(NC(=O)COC(=O)CC2CC3CCC2C3)c1 (centres undefined),8.1,4.8%,?,23.1µM*,2.0%
Cc1ccccc1Cn1cc(NC(=O)c2cc3nc(-c4ccco4)cc(C(F)(F)F)n3n2)cn1,-4.8,-22.0%,?,?,-19.5%
COc1ccc(-c2c(C)nn3c(C(F)(F)F)cc(-c4ccccc4)nc23)cc1OC,/,/,-122.0%,?,/
COCCCNc1nc2ccccc2nc1NS(=O)(=O)c1cccc(C)c1,14.2,1.4%,16.8%,?,-0.7%
COc1cc(NC(=O)Nc2cccc(Cl)c2)c(OC)cc1NC(=O)CN1CCCCC1,-28.9,?,16.4µM*,?,20.6µM*
O=C(NCCN1CCOCC1)c1ccc2ccccc2c1,18.0,-6.8%,20.6µM*,-14.3%,-14.9%
COc1ccc(C)cc1S(=O)(=O)NC(C)C(=O)NC1CC1 (centres undefined),9.9,21.0%,3.3%,-0.1%,10.0%
CC1(C)CC(=O)C(N=Nc2ccc3ncsc3c2)=C(O)C1,23.8,4.1%,-27.6%,-18.1%,-0.4%
C/C(=N\NC(=O)c1ccc(N/N=C(\C)c2ccncc2)cc1)c1ccncc1,-82.1*,-7.3%,?,20.6µM*,-24.7%
Cc1cccc(N(C)c2cc(-c3ccc(F)cc3)nc3ccnn23)c1,36.5,6.0%,?,-25.8%,0.0%
Cc1ccc(CNc2ncnc3c2c(-c2ccccc2)cn3-c2cccc(Cl)c2)cc1,/,/,?,18.4µM*,/
CCOC(=O)c1c(C)oc2nc(C)nc(NCCc3ccc(C)cc3)c12,/,/,20.6µM*,?,/
CC(Oc1ccc(Br)cc1Cl)C(=O)Nc1ccncc1 (centres undefined),?,?,8.2µM*,5.17µM*,16.4µM*
Cn1c(SCC(=O)NCc2ccco2)nnc1-c1ccccc1,-9.9,7.9%,0.1%,-12.6%,2.1%[9.24 µM]
COC(=O)c1c(NC(=O)Cc2cccs2)sc2c1CCC(C)C2 (centres undefined),-83.4*,-8.2%,?,?,8.4%
CCN(C(=O)Cn1nc(Cc2cccnc2)c2ccccc2c1=O)c1ccccc1F,/,/,?,-23.0%,/
C/C(=N\NC(=O)c1ccc(CSc2nc(C)cc(C)n2)cc1)c1ccco1,-2.2,16.3%,3.2%,-24.1%,26.9%
CC1CCCC(C)N1C(=O)COC(=O)c1ccc2c(c1)OCO2 (centres undefined),12.8,-6.1%,-0.7%,29.1µM*,-0.5%
SMILES,IL1B secr inh,HT1080NT lethal,DT40 TDP1 CPT,TDP1 cell noCPT,HT1080 IDH1KD tx
COc1ccc2oc(C(=O)Nc3nnc(C)s3)c(C)c2c1,-28.7,9.1%,-26.4%,-11.0%,11.6%
CCOc1ccc(S(=O)(=O)N2CCN(C(=O)c3ccc(C)c(S(=O)(=O)N4CCOCC4)c3)CC2)cc1,-4.0,-9.1%,25.9µM*,18.4µM*,-9.6%
O=C(c1ccc2c(c1)N(Cc1cccc(Cl)c1)C(=O)c1ccccc1S2(=O)=O)N1CCCCC1,/,/,16.4µM*,?,/
CCCc1cnc(N2CCN(C(=O)c3c(-c4ccccc4)noc3C)CC2)nc1,6.0,-9.9%,?,?,-8.4%
Cc1noc(C)c1-c1nc(N(C)C)c2ccccc2n1,/,/,-0.8%,-6.9%,/
CC(C)n1nnnc1SCC(=O)NC1CCCC1,2.4,9.2%,20.0%,-11.7%,18.5%
Cc1ccc(C(=O)NCCOc2ccc(Cl)cc2)cc1,-5.2,-1.3%,11.9%,-3.6%,0.8%
COc1ccccc1NC(=O)Cn1nc(-c2ccc(Cl)cc2)c2ccccc2c1=O,3.5,-24.8%,-29.0%,-25.6%,-23.9%
COc1ccccc1NC(=O)CN1C(=O)C(c2ccc(F)cc2)=NC12CCCCC2,/,/,?,23.1µM*,/
CC(C)NCCOc1cccc(Br)c1,-8.8,-7.0%,-12.7%,-16.3%,2.5%
COc1cc(OC)c(C2=NOC(C(=O)N3CCCc4ccccc43)C2)cc1Cl (centres undefined),-25.1,6.0%[9.24 µM],13µM*,?,3.2%
COc1cccc(/C=C/C(=O)Nc2cccc(C(C)=O)c2)c1OC,-21.4,4.8%,?,?,4.0%
S=C(N/N=C/c1ccc(Cl)cc1)N1CCOCC1,26.8,3.6%,0.0092µM*,0.0184µM*,9.9%
O=C1NC2(CCCCC2)C(=O)N1c1ccc(Cl)cc1,-3.8,4.1%,-0.7%,13.3%,2.7%
CN(C)c1ccc(C=c2c3ccccc3n3c2cc(-c2ccccc2)[n+]3C)cc1,-102.0*,?,0.581µM*,0.366µM*,20.6µM*
CC(=O)N1CCCc2cc(S(=O)(=O)N3CCN(c4ccccn4)CC3)ccc21,-1.3,4.8%,?,?,-0.7%
COc1ccccc1N1C(=O)c2cccnc2C1=O,-1.6,8.7%,-1.5%,-12.1%,11.6%
O=C(NCc1ccccc1)C(c1ccncc1)n1c(=O)c(-c2ccco2)nc2ccccc21 (centres undefined),-6.0,-4.1%,-24.7%,-26.7%,-1.0%
Cc1cccn2c(=O)c3cc(C(=O)NCCN4CCOCC4)c(=N)n(Cc4ccc(F)cc4)c3nc12,?,-22.3%,7.31µM*,7.31µM*,?
Cc1cc(C)n(-c2nc(SCCN(C)C)c3c4c(sc3n2)COC(C)(C)C4)n1,-60.0*,17.8µM*,22.4µM*,17.8µM*,?
